PubChem BioAssay (NCATS)
Values joined by “and” are separate entries in the source; they are usually repeats but may differ in a detail not shown here. Equal values may be shown once. Records with an inconclusive call do not appear. Active and inactive are the calls of the source. Unless noted, the call rests on the fitted dose curve; in most records, active means well fitted curve in the direction sought with a large enough effect; inconclusive means small, poorly fitted or top-dose-only effect, or another doubt; inactive means no such curve, though single readings can be large; an effect the other way counts as inactive or inconclusive.

How the values were obtained:
[1] = qHTS to identify inhibitors of the type 1 interferon - major histocompatibility complex class I in skeletal muscle: primary screen against the NCATS Mechanism Interrogation Plate v5.0 (MIPE) Libary (AID 1347411); further: nearly all actives have a fitted effect of over 65% in size; further: potency means the concentration at half of the fitted maximal effect;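 on activity change, negative = inhibition: plate controls were vehicle for no effect and reference inhibitor for full effect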
How it was run: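 HLA-B HiBit myoblasts, dexamethasone-free medium + 4 ng/ml IFN-b, 24 h compound, 11-pt 1:3 from 46 uM final. Readout: Nano-Glo HiBiT lytic luminescence after 10 min lysis, RT.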

[2] = qHTS Assay for Identifying Gametocytocidal Compounds (AID 743244); further: potency means the concentration at half of the fitted maximal effect;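 on max response: on the % scale 0 is the no-effect control and ±100 the full control effect; actives lower the fluorescent signal which means gametocytes are killed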; conditions: P. falciparum 3D7 stage III-V gametocytes, alamarBlue, 72 h; max response: active compounds read low
How it was run: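 Viability read-out was resazurin reduction (alamarBlue, 24 h) measured at Ex 525/Em 598 nm. Beforehand, late-stage (III-V) 3D7 P. falciparum gametocytes at 20,000 cells/well were incubated with compound 72 h at 37C under 5% CO2.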

astro = assay: Drug repurposing screens with cells derived from glioblastoma tumor samples (AID 1345199); conditions: viability, ATP luminescence, 48 h; series mostly up to 45.9 µM; further: nearly all actives have a fitted effect of over 40% in size; further: potency means the concentration at half of the fitted maximal effect
How it was run: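 Primary testing used CD133+ neurospheres from four GBM patients, seven concentrations, 48 h exposure and ATP-based viability; confirmation added three slower-growing patient lines.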

[3] = system: Zika virus NS2B-NS3 protease; assay: Primary screen GU AMC qHTS for Zika virus inhibitors (AID 1347154); further: nearly all actives have a fitted effect of over 70% in size; further: potency means the concentration at half of the fitted maximal effect;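 on activity change, negative = inhibition: 0% = no-inhibitor control and -100% = no-enzyme control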
How it was run: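 Unlinked Zika NS2B hydrophilic domain/NS3 protease domain noncovalent complex (25 nM final) in 10 mM Tris-HCl pH 8.0, 0.01% Tween 20, with AMC peptide substrate. Fluorescence (ex 340, em 450 nm) change over 15 min, room temperature; percent inhibition fitted to 4-parameter Hill equation.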

[4] = molecular target: Luciferin 4-monooxygenase (Photinus pyralis) (UniProt P08659); assay: Biochemical firefly luciferase enzyme assay for NPC (AID 624030);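 further: purified P. pyralis luciferase at 10 nM with luciferin and ATP substrate; 0% = DMSO and -100% = full luciferase inhibition by PTC124 control; nearly all actives have a fitted effect of over 70% in size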
How it was run: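 Counter-screen for direct inhibition of the luciferase enzyme by approved-drug library compounds, run at 10 nM enzyme in 50 mM Tris acetate (final). Luminescence was read within 5 min of enzyme-buffer addition and normalized to PTC124 versus DMSO (0%).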

[5] = molecular target: Cytochrome P450 2D6 (Homo sapiens) (UniProt P10635); assay: Cytochrome P450 family 2 subfamily D member 6 (CYP2D6) small molecule antagonists: luciferase biochemical (cell-free) qHTS assay (AID 1645840; active means well fitted curve in the direction sought with a large enough effect in the repeat runs; an effect the other way counts as inactive or inconclusive; further: potency means the concentration at half of the fitted maximal effect; nearly all actives have a fitted effect of over 55% in size)
How it was run: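 P450-Glo CYP2D6 system: proluciferin substrate converted by enzyme to luciferin, read by luminescence proportional to activity. Enzyme-substrate mix with compound 10 min at room temperature, then NADPH regeneration 1 h before detection reagent.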

[6] = qHTS assay to identify inhibitors of the type 1 interferon - major histocompatibility complex class I in skeletal muscle: Counter screen cell viability and HiBit confirmation (AID 1347412); conditions: iHSKM muscle cells + IFN-b, HiBiT or CellTiter-Glo, 24 h; further: nearly all actives have a fitted effect of over 60% in size; further: potency means the concentration at half of the fitted maximal effect; on activity change, negative = inhibition: on the % scale 0 is the no-effect control and ±100 the full control effect
How it was run: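 After 24 h with human IFN-beta (4 ng/ml) and compound titrations (top 46 uM final, 1:3, 12 points), HLA-B HiBit myoblasts were lysed for either Nano-Glo HiBiT luminescence or CellTiter Glo viability on paired plates.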

Chain of Luciferin 4-monooxygenase (Photinus pyralis) (P08659 whole entry, looked up): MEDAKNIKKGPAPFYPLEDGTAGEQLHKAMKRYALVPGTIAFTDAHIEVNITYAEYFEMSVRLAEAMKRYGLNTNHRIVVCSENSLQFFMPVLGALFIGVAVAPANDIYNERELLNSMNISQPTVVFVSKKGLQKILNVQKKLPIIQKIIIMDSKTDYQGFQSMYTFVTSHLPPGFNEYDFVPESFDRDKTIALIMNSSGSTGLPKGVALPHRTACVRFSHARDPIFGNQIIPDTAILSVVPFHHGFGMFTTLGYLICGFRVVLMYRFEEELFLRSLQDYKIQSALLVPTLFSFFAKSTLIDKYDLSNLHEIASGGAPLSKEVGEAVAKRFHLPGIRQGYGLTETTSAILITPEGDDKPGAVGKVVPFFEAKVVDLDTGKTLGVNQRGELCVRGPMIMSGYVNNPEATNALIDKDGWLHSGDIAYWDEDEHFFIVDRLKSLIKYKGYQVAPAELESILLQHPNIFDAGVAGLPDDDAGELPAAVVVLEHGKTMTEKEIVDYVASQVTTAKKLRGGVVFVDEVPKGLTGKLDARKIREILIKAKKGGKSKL
Chain of Cytochrome P450 2D6 (Homo sapiens) (P10635 whole entry, looked up): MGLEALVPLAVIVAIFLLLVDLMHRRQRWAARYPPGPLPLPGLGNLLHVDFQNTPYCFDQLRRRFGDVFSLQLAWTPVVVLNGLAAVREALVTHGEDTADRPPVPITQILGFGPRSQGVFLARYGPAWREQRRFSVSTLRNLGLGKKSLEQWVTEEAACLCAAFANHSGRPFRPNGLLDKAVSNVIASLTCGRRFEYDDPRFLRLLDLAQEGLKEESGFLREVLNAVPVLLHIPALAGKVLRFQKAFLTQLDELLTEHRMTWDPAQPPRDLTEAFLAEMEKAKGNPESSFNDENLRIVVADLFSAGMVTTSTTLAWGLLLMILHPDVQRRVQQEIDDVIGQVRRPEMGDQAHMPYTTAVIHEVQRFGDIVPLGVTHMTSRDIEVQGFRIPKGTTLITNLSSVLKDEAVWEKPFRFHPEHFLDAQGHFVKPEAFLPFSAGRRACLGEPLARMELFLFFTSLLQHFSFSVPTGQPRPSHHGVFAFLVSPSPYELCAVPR

NC(=O)c1nc(F)c[nH]c1=O
Potency [1]: inactive

C[N+]1(C)CCN(CC(O)(c2ccccc2)C2CCCCC2)CC1 (centres undefined)
max response [2]: -2.89% (inactive)
Potency (astro): inactive

C=C1C(=O)O[C@H]2[C@H]1CC/C(C)=C\CC[C@@]1(C)O[C@@H]21
Potency (astro): 20 µM (active)

Cn1cc(C2=C(c3cn(CCCSC(=N)N)c4ccccc34)C(=O)NC2=O)c2ccccc21
Potency [3]: inactive

C#C[C@]1(OC(C)=O)CC[C@H]2[C@@H]3CCC4=CC(=O)CC[C@@H]4[C@H]3CC[C@@]21C
max response [2]: -3.45% (inactive)

NCCNCCN
max response [2]: 9.59% (inactive)
Potency (astro): inactive

CCCCCCCC[N+](C)(C)CCCCCCCC
Potency [4]: inactive
Potency [2]: 7.94 µM (active) and 8.91 µM (active)
Potency [5]: 0.674 µM (active)
Potency (astro): 20 µM (active) and 12.6 µM (active)

C#Cc1cccc(Nc2ncnc3cc(OC)c(OC)cc23)c1
Potency [3]: inactive

CN1CCN(Cc2ccc(Nc3ncc(Cl)c(Nc4ccccc4S(=O)(=O)N(C)C)n3)cc2)CC1
Potency [1]: 0.151 µM (active)

CN1CCC(c2c(O)cc(O)c3c(=O)cc(-c4ccccc4Cl)oc23)C1CO (centres undefined)
Potency [1]: 0.739 µM (active)
Potency ([6]; HiBiT): 0.787 µM (active)
activity change, negative = inhibition ([6]; Viability, at 45.9 µM (top of the series)): -2.93% (inactive)

CN1CCN(CCC=C2c3ccccc3Sc3ccc(S(=O)(=O)N(C)C)cc32)CC1
Potency [4]: inactive
Potency (astro): 31.6 µM (active)

CS(=O)(=O)CCNCc1nc(-c2ccc3ncnc(Nc4ccc(OCc5cccc(F)c5)c(Cl)c4)c3c2)cs1
Potency [3]: inactive

O=c1[nH]ccc2c(S(=O)(=O)N3CCCNCC3)cccc12
Potency [3]: 26.7 µM (active)

C[C@H]1COCCN1c1cc(C2(S(=O)(=O)C3CC3)CC2)nc(-c2ccc(NC(=S)NCCO)cc2)n1
Potency [1]: 0.208 µM (active)

CCC(=O)O[C@H]1CC[C@H]2[C@@H]3CCc4cc(O)ccc4[C@H]3CC[C@]12C
max response [2]: 3.09% (inactive)
Potency (astro): 12.6 µM (active)

CCc1c(C(=O)NNC(=O)[C@@H](O)c2cc(F)cc(F)c2)ccc(O)c1C
Potency [1]: inactive

C=C1/C(=C\C=C2/CCC[C@]3(C)[C@@H]([C@H](C)OCCC(C)(C)O)CC[C@@H]23)C[C@@H](O)C[C@@H]1O
max response [2]: -1.53% (inactive)

C#Cc1cccc(Nc2ncnc3cc4c(cc23)OCCOCCOCCO4)c1
Potency [1]: inactive

N[C@@H](C(=O)N[C@@H]1C(=O)N2C(C(=O)O)=C(CSc3cn[nH]n3)CS[C@H]12)c1ccc(O)cc1
max response [2]: -0.063% (inactive)
Potency (astro): inactive
